# “And” between values parts separate entries of the source, which are not always exact repeats. Identical values can stand only once. A structure can be active in one record and inactive in another. The source made the active and inactive calls. Entries that show only a call come without a potency. The call rests on the fitted dose curve; in most records, active means well fitted curve in the direction sought with a large enough effect in the repeat runs; inconclusive means weak or mixed curves; inactive means flat fitted curve, though single readings scatter.
# Test: qHTS assay to test for compound auto fluorescence at 535 nm (green) in HepG2 cells (AID 720675)
# Settings: green autofluorescence 485/535 nm, 1 h; series mostly up to 91.3 µM
# Tags describe the fitted curve by direction and shape or compound fluorescence and quenching.
Compound,outcome,"fluorescence, % of fluorescein control"
CC1=CCC(C(C)C)C=C1 (centres undefined),inactive,–
CC(=O)c1ccc2c(c1)[C@H](NC(=O)c1ccc(F)cc1)[C@@H](O)C(C)(C)O2,inactive,–
C=C(C)C(=O)OC(C)C,inactive,–
CC(C)c1ccccc1C(C)C,inactive,–
CC(C)CCCC(C)CCO (centres undefined),inactive,–
CCC(=O)OC(C)(C)C1CC=C(C)CC1 (centres undefined),inactive,–
Cc1ncsc1CCO,inactive,–
CCCOc1ccc2nc(NC(=O)OC)[nH]c2c1,inactive,–
COCCOCCOCCOCCOC,inactive,–
COc1ccc(C(C)=O)cc1,inactive,–
N=C(N=C(N)N)N1CCOCC1,–,-0.084% [at 18.6 µM] (inactive)
CCCCCCCCCO,inactive,–
O=C(C(=O)c1ccc(Br)cc1)c1ccc(Br)cc1,–,0.0081% [at 18.6 µM] (inactive)
C#CCOC(=O)[C@@H](C)Oc1ccc(Oc2ncc(Cl)cc2F)cc1,inactive,–
CC(C)=CCCC(C)CC=O (centres undefined),inactive,–
COCCO,inactive,–
O=C=NC1CCC(CC2CCC(N=C=O)CC2)CC1 (centres undefined),inactive,–
CC(C)c1cccc(C(C)C)c1NC(=O)NS(=O)(=O)c1cc(C(C)(C)O)co1,inactive,–
N#Cc1cc2ccccc2c2ccccc12,inactive,–
Nc1nc(N)c2nc(CNc3ccc(C(=O)N[C@@H](CCC(=O)O)C(=O)O)cc3)cnc2n1,inactive,–
C1=Cc2ccccc2C1,inactive,–
CCCCCc1ccc(N)cc1,inactive,–
Cc1cccc(OCCOc2cccc(C)c2)c1,inactive,–
Cc1ccc(C(=O)C(C)CN2CCCCC2)cc1 (centres undefined),inactive,–
Nc1cnn([C@@H]2O[C@H](CO)[C@@H](O)[C@H]2O)c(=O)n1,inactive,–
CC[C@H](C)[C@@H](C(=O)O)n1sc2ccccc2c1=O,inactive,–
O=C1[C@H](CC[C@H](O)c2ccc(F)cc2)[C@@H](c2ccc(O)cc2)N1c1ccc(F)cc1,inactive,–
CC(C)(C)C(=O)OCOP(=O)(COCCn1cnc2c(N)ncnc21)OCOC(=O)C(C)(C)C,inactive,–
CC(=O)CC(=O)c1ccccc1,inactive,–
CC(=O)[C@@]1(O)CC[C@H]2[C@@H]3C[C@H](C)C4=CC(=O)CC[C@]4(C)[C@H]3CC[C@@]21C,inactive,–

# Test: qHTS assay to test for compound auto fluorescence at 460 nm (blue) in HEK293 cells (AID 720678); further: potency means the concentration at half of the fitted maximal effect
# Settings: blue autofluorescence 405/460 nm; series mostly up to 91.3 µM
# Method in brief: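 Blue-channel (Ex/Em 405/460 nm) intensity measured in HEK293 cultures after overnight compound exposure at 37C; signal expressed relative to triamterene. Cells plated 2,000 per well in 10% dialyzed FBS medium and allowed 4-5 hr to attach.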
Compound,Potency,"fluorescence, % of triamterene"
CC1CCc2cc(F)cc3c(=O)c(C(=O)O)cn1c23 (centres undefined),inactive,–
CC1=CCC(C(C)C)C=C1 (centres undefined),inactive,–
CC(=O)c1ccc2c(c1)[C@H](NC(=O)c1ccc(F)cc1)[C@@H](O)C(C)(C)O2,inactive,–
C=C(C)C(=O)OC(C)C,inactive,–
CC(C)c1ccccc1C(C)C,inactive,–
CCOc1cc(OCC)c(C(=O)CCC(=O)O)cc1OCC,inactive,–
CC(C)CCCC(C)CCO (centres undefined),inactive,–
CC(C)(C)C1CCCCC1O (centres undefined),inactive,–
CCC(=O)OC(C)(C)C1CC=C(C)CC1 (centres undefined),inactive,–
Cc1ncsc1CCO,inactive,–
CCCOc1ccc2nc(NC(=O)OC)[nH]c2c1,inactive,–
COCCOCCOCCOCCOC,inactive,–
CC(=O)Nc1ccc(/C=N/NC(N)=S)cc1,inactive,–
COc1ccc(C(C)=O)cc1,inactive,–
N=C(N=C(N)N)N1CCOCC1,–,-0.223% [at 18.6 µM] (inactive)
CCCCCCCCCO,inactive,–
CC[C@H](C)[C@H](N)C(=O)O,inactive,–

Compound,Potency,"fluorescence, % of triamterene"
Cc1cc(NC(=O)C(=O)O)cc(C)c1Oc1ccc(O)c2c1CCC2,inactive,–
O=C(C(=O)c1ccc(Br)cc1)c1ccc(Br)cc1,–,0.126% [at 18.6 µM] (inactive)
C#CCOC(=O)[C@@H](C)Oc1ccc(Oc2ncc(Cl)cc2F)cc1,inactive,–
CC(C)=CCCC(C)CC=O (centres undefined),inactive,–
COCCO,inactive,–
O=C=NC1CCC(CC2CCC(N=C=O)CC2)CC1 (centres undefined),inactive,–
CC(C)c1cccc(C(C)C)c1NC(=O)NS(=O)(=O)c1cc(C(C)(C)O)co1,inactive,–
N#Cc1cc2ccccc2c2ccccc12,inactive,–
Nc1nc(N)c2nc(CNc3ccc(C(=O)N[C@@H](CCC(=O)O)C(=O)O)cc3)cnc2n1,inactive and 39.8 µM [fluorescent] (active),–
C1=Cc2ccccc2C1,inactive,–
CCCCCc1ccc(N)cc1,inactive,–
Cc1cccc(OCCOc2cccc(C)c2)c1,inactive,–
Cc1ccc(C(=O)C(C)CN2CCCCC2)cc1 (centres undefined),inactive,–
N#Cc1c(F)cccc1F,inactive,–
Nc1cnn([C@@H]2O[C@H](CO)[C@@H](O)[C@H]2O)c(=O)n1,inactive,–
CC[C@H](C)[C@@H](C(=O)O)n1sc2ccccc2c1=O,inactive,–
O=C1[C@H](CC[C@H](O)c2ccc(F)cc2)[C@@H](c2ccc(O)cc2)N1c1ccc(F)cc1,inactive,–

# From PubChem BioAssay (Tox21)
